Inconclusive results are not listed. Entries that show only a call come without a potency. Calls of active or inactive are those of the source. Unless noted, the call rests on the fitted dose curve; in most records, active means well fitted curve in the direction sought with a large enough effect; inconclusive means small, poorly fitted or top-dose-only effect, or another doubt; inactive means no such curve, though single readings can be large; an effect the other way counts as inactive or inconclusive.
Columns and labels:
[1] = qHTS for differential inhibitors of proliferation of Plasmodium falciparum line 7G8 (AID 1815);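 further: parasite growth measured after three days of incubation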; further: potency means the concentration at half of the fitted maximal effect
[2] = qHTS for differential inhibitors of proliferation of Plasmodium falciparum line W2 (AID 1883); details: Potency: Plasmodium falciparum W2 proliferation inhibition;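 further: parasites grown with compound for 72 h before lysis and staining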; further: potency means the concentration at half of the fitted maximal effect
[3] = qHTS for differential inhibitors of proliferation of Plasmodium falciparum line GB4 (AID 1816); details: Potency: Plasmodium falciparum GB4 proliferation inhibition;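 further: parasite growth measured after 72 h incubation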
[4] = qHTS Assay for Modulators of Human Peripheral Myelin Protein 22 (PMP22) Expression/Activity (AID 1967; active means well fitted curve in the direction sought with a large enough effect in the signal ratio; the % refers to the signal ratio)
Procedure, shortened: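 Mouse MSC80 Schwann cells carrying Pmp22 promoter–green click beetle luciferase plus EF-alpha–red luciferase control, dosed 24 h at 37 °C. Dual-filter luminescence, overlap-corrected; %Activity from green/red ratio normalised to untreated cells, concentration-response curves fitted.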

[5] = qHTS profiling for inhibitors of Plasmodium falciparum proliferation (AID 504749); further: nearly all actives have a fitted effect of over 60% in size; details: P. falciparum in erythrocytes, SYBR Green DNA, 72 h, at 28.7 µM (top of the series)
Procedure, shortened: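 Readout was DNA-dye fluorescence from lysed cultures, ex 485/em 535 nm. Parasitized red cells had grown 72 h with compound; data scaled between 0.29 uM artemisinin and DMSO wells and corrected using vehicle-only plates.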

[6] = AP1 Signaling Pathway (AID 357; active means well fitted curve in either direction with a large enough effect, not every such curve was filed as active;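 further: ME-180 reporter cells stimulated with EGF at its EC50 level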); details: ME-180 AP-1-bla reporter, EGF-induced, beta-lactamase ratio, 5 h
Procedure, shortened: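 In this screen, ME-180 cells in Opti-MEM with 0.5% dialyzed FBS received EC50 EGF and compound titrations for 5 h. AP-1 reporter beta-lactamase was detected via CCF4 ratio, giving AC50 for positive and negative modulators.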

[7] = biological target: Cytochrome P450 1A2 (Homo sapiens) (UniProt P05177); test: p450-cyp1a2 (AID 410; calls by dose curve)
Procedure, shortened: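 Human CYP1A2 (20nM) demethylated Luciferin-ME at its Km (100uM) in 100mM KPO4. After 10 min compound preincubation, NADPH regeneration ran the reaction 60 min at room temperature. Luciferin was read by luminescence, normalized to 57 uM furafylline.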

[8] = NFAT Signaling Pathway (AID 444; active means well fitted curve in either direction with a large enough effect, not every such curve was filed as active;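 further: carbachol stimulus at about its EC50 of 1 µM final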); details: Jurkat NFAT-bla M1, carbachol, beta-lactamase ratio, 5 h
Procedure, shortened: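 Jurkat cells with NFAT-driven β-lactamase reporter and co-expressed M1 receptor, stimulated with carbachol (final 1 uM, ~EC50), compound titration, 5 h at 37 °C. CCF4 loaded 1 h at RT; 460/530 nm ratio gave %activity and AC50.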

[9] = Stat Signaling Pathway (AID 446; active means well fitted curve in either direction with a large enough effect, not every such curve was filed as active;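 further: ME-180 cervical cancer cells given 40 pM IL-6 alongside compound; SIE-controlled beta-lactamase reporter measured as 460/530 nm FRET emission ratio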); details: ME-180 SIE beta-lactamase reporter, IL-6 stimulated, 5 h
Procedure, shortened: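 ME-180 SIE-bla cells; overnight plating; cpd + IL-6 40 pM, 5 h, 37 C; LiveBLAzer 2.5 h RT; 460/530 nm emission ratio. Normalized to 300 pM IL-6 and 125 nM JAK inhibitor controls.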

[10] = biological target: 3',5'-cyclic-AMP phosphodiesterase 4B (Homo sapiens) (UniProt Q07343); test: qHTS Assay for Inhibitors of PDE-IV (AID 607; active means well fitted activation curve with a large enough effect in the main read-out, with a control signal flat, not every such curve was filed as active)
Procedure, shortened: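 ACTOne HEK293 cells carry a modified cAMP-gated CNG channel and express endogenous PDE4; plated 1000 cells/well, compounds up to 22.9 uM final. Membrane-potential dye fluorescence (ex 535/em 590) was read; parental cells received 10 uM forskolin + 100 uM RO 20-1724.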

[11] = biological target: Guanine nucleotide-binding protein G(i) subunit alpha-1 (Homo sapiens) (UniProt P63096); test: qHTS Assay for Inhibitors of RGS12 GoLoco Motif Activity (Green Fluorophore) (AID 879);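 further: negative values mean loss of peptide binding seen as reduced polarization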
Procedure, shortened: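 Fluorescence polarization assay: 50 nM Gαi1 with 10 nM FITC-labeled RGS12 GoLoco peptide in 10 mM Tris pH 7.5, 150 mM NaCl, 0.1 mM GDP, 0.05% NP40, 10 min at room temperature with compound.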

[12] = biological target: Muscarinic acetylcholine receptor M1 (Rattus norvegicus) (UniProt P08482); test: qHTS Assay for Antagonists of Acetylcholine Muscarinic M1 Receptor: Measurement of IP-One Response (AID 944); further: nearly all actives have a fitted effect of over 75% in size
Procedure, shortened: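 CHO cells expressing rat M1 receptor, recovered overnight, were pre-incubated 10 min with compound, then stimulated 30 min with carbachol at EC80 (200 nM) in LiCl-containing buffer, pH 7.4. IP1 accumulation was read by HTRF (620/665 nm).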

[13] = biological target: Pyruvate kinase (Leishmania mexicana) (UniProt Q27686); test: qHTS Validation Assay for Inhibitors of Leishmania Mexicana Pyruvate Kinase (AID 945)
Procedure, shortened: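 Luminescent ATP detection (PKLight) after a 1 h room-temperature reaction of 0.2 nM LmPYK E451W mutant with 0.5 mM PEP and 0.1 mM ADP at pH 7.2. Activity is normalized to DMSO-only control wells.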

[14] = biological target: Pyruvate kinase PKM (Homo sapiens) (UniProt P14618); test: qHTS Assay for Activators of Human Muscle Pyruvate Kinase (AID 954; active means well fitted curve in the direction sought with a large enough effect, not every such curve was filed as active)
Procedure, shortened: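 Luminescence from a luciferase ATP-detection/stop reagent reported PKM2 activity. Reactions contained 0.1 nM purified human enzyme, 0.5 mM PEP, 0.1 mM ADP and 7 mM MgCl2 at pH 7.2, run 1 h at RT.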

[15] = biological target: Alpha-galactosidase A (Homo sapiens) (UniProt P06280); test: Counterscreen for Glucocerebrosidase Inhibitors: qHTS Assay for Human alpha-Galactosidase at pH 4.5 (AID 992)
Procedure, shortened: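 Enzyme at 2 nM final was combined with compound (0.7 nM to 77 uM) and 80 uM 4-methylumbelliferyl alpha-D-galactopyranoside in 50 mM citric acid, 0.005% Tween-20, pH 4.5. After 20 min at room temperature, fluorescence was read (Ex 365/Em 440 nm); AC50 came from Hill fits.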

[16] = biological target: alpha-glucosidase (Oryza sativa, rice) (UniProt Q653V4); test: Counterscreen for Glucocerebrosidase Inhibitors: qHTS Assay for Rice alpha-Glucosidase at pH 5.0 (AID 997)
Procedure, shortened: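 Rice alpha-glucosidase (4 nM final) with 400 uM 4-methylumbelliferyl-alpha-D-glucopyranoside in citrate buffer pH 5.0, 20 min at room temperature, stopped at pH 10; fluorescence 365/440 nm, compounds 0.7 nM–77 uM, AC50 from Hill fits.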

[17] = Validation screen for small molecules that induce DNA re-replication in SW480 colon adenocarcinoma cells (AID 504364)
Procedure, shortened: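 SW480 cells seeded at 250 per well were exposed to compound or DMSO for 48 hr at 37 C, 5% CO2, then stained with Hoechst for 40 min. DNA content per nucleus was imaged (405 nm ex, 500-530 nm em).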

[18] = qHTS drug screen for cell cycle checkpoint inhibitors in PARPi-resistant BRCA-mutant ovarian cancer cell lines. (AID 1963452; calls by dose curve); details: PEO1/OlaR viability, CellTiter-Glo luminescence, 96 h, stronger effect = lower value
Procedure, shortened: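 PEO1, PEO4 and PEO1/OlaR ovarian cancer cells, 600 per well, exposed 96 h at 37C to a dilution series. Viability read by CellTiter-Glo luminescence, normalized to DMSO and empty wells; activity summarized as Z-AUC.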

[19] = at 7.69 µM (top of the series) unless noted

3',5'-cyclic-AMP phosphodiesterase 4B (Homo sapiens), sequence (Q07343 whole entry, looked up): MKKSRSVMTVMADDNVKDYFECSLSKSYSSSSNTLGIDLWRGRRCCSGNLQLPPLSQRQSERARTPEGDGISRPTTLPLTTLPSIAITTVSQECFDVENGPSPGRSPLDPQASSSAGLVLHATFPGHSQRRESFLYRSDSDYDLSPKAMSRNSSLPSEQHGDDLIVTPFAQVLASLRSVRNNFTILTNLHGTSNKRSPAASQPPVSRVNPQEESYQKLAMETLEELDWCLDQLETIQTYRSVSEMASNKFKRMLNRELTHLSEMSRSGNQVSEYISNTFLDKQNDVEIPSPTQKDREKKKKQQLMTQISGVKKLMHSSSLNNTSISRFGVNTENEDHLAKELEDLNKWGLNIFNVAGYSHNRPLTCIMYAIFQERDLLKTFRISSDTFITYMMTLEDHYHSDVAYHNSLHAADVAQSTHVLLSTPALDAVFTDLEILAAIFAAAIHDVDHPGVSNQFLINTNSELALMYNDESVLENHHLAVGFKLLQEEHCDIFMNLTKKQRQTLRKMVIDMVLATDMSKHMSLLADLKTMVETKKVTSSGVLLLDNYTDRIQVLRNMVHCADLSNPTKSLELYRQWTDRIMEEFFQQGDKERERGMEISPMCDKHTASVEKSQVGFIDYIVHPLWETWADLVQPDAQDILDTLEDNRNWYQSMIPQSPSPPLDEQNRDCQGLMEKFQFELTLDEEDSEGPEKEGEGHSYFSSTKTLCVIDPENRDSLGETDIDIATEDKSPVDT
Guanine nucleotide-binding protein G(i) subunit alpha-1 (Homo sapiens), sequence (P63096 whole entry, looked up): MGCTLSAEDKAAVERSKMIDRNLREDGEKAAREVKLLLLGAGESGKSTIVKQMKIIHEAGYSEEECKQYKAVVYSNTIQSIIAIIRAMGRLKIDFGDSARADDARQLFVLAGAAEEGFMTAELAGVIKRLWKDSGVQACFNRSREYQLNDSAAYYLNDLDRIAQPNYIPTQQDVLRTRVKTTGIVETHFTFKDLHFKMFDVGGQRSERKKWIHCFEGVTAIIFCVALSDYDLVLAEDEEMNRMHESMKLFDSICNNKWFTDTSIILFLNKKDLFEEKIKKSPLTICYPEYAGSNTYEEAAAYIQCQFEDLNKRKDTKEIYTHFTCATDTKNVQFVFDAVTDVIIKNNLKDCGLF
Alpha-galactosidase A (Homo sapiens), sequence (P06280 whole entry, looked up): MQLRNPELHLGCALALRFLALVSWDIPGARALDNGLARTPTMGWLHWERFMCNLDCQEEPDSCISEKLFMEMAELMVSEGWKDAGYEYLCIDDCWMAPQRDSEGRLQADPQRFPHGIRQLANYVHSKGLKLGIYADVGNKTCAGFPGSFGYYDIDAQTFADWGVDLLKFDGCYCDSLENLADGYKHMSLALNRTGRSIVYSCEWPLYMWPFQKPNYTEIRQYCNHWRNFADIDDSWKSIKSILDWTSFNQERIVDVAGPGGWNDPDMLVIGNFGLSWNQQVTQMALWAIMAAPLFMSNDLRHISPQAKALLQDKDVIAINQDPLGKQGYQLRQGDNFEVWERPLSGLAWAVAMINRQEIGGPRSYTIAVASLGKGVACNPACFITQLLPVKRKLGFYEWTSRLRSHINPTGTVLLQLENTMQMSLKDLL
Pyruvate kinase PKM (Homo sapiens), sequence (P14618 whole entry, looked up): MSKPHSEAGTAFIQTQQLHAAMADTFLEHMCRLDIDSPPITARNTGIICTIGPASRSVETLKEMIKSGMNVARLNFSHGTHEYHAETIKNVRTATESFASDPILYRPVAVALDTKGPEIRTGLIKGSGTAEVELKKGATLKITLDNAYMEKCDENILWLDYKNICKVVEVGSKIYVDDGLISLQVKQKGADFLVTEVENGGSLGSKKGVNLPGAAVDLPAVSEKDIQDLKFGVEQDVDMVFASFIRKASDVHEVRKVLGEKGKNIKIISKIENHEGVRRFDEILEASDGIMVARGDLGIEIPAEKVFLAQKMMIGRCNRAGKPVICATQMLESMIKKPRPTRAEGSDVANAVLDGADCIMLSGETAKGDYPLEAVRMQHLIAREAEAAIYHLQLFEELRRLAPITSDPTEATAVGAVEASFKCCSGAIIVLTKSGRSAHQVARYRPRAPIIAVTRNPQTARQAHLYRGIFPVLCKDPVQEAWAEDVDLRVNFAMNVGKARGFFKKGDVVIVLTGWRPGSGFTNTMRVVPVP
Cytochrome P450 1A2 (Homo sapiens), sequence (P05177 whole entry, looked up): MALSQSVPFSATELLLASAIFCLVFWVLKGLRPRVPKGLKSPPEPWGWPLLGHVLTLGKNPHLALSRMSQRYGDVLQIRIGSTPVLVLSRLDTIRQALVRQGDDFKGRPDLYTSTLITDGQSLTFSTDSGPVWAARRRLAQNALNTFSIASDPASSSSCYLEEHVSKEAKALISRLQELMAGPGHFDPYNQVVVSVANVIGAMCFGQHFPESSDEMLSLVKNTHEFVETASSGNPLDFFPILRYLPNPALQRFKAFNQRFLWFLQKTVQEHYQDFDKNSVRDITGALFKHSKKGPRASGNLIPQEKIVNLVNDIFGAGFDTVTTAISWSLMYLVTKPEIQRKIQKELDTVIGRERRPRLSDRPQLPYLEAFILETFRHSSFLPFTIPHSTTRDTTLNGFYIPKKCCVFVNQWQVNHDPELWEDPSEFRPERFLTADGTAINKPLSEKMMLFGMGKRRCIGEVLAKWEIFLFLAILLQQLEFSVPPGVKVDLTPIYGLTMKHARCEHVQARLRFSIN
Muscarinic acetylcholine receptor M1 (Rattus norvegicus), sequence (P08482 whole entry, looked up): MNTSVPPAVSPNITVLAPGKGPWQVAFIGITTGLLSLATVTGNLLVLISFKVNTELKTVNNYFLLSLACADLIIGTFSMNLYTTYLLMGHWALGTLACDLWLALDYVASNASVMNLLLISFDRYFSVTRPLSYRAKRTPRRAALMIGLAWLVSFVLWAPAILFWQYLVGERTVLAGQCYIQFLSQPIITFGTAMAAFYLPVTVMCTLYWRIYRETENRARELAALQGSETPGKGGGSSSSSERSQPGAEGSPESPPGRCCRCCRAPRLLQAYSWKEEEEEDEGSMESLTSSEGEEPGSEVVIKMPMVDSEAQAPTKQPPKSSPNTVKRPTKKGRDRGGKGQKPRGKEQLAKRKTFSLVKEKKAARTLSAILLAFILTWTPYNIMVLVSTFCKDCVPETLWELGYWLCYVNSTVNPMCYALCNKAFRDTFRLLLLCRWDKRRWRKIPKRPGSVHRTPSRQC
Pyruvate kinase (Leishmania mexicana), sequence (Q27686 2-499 E452W): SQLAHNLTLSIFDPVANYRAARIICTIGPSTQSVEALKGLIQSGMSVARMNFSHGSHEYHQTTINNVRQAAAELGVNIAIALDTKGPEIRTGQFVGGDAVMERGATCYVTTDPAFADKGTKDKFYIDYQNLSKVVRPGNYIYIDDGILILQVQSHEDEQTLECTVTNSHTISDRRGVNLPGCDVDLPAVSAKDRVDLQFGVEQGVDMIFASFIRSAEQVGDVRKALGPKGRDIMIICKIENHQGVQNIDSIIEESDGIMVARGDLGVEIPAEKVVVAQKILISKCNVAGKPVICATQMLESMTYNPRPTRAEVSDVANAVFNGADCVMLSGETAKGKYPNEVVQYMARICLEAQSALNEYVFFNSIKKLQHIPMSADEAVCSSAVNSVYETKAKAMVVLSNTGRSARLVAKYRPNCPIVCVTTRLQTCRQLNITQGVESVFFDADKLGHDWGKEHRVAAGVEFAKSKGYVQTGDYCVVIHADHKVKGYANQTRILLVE

## CNC(=O)[C@H]1O[C@@H](n2cnc3c(NCc4cccc(I)c4)ncnc32)[C@H](O)[C@H]1O
[1]
  Potency: 7.94 µM (active)
[2]
  Potency: 8.91 µM (active)

## N[C@H](Cc1ccc(O)c(O)c1)C(=O)O
[1]
  Potency: inactive
[3]
  Potency: inactive
[2]
  Potency: inactive
[4]
  outcome: inactive
[5]; parasite line A
  activity, negative = inhibition: 9.99% (inactive)
[5]; parasite line B
  activity, negative = inhibition: 20.6% (inactive)

## CC(=O)O[C@H]1C[C@@H]2CCC3C(CC[C@@]4(C)[C@H]3C[C@H]([N+]3(C)CCCCC3)[C@@H]4OC(C)=O)[C@@]2(C)C[C@@H]1[N+]1(C)CCCCC1 (stereo partly specified)
[1]
  Potency: inactive
[3]
  Potency: inactive
[4]
  outcome: inactive

## COc1ccc(CCNC[C@@H](O)c2ccc(O)cc2)cc1OC
[1]
  Potency: inactive
[3]
  Potency: inactive
[4]
  outcome: inactive
[5]; parasite line A
  activity, negative = inhibition: 10.4% (inactive)
[5]; parasite line B
  activity, negative = inhibition: 8.86% (inactive)

## NCCC(=O)NCCc1cnc[nH]1
[6]; at 17.2 µM (top of the series)
  activity change, negative = inhibition: -8.55% (inactive)
[6]; at 38 µM (top of the series)
  activity change, negative = inhibition: 7.43% (inactive)
[7]
  Potency: inactive
[8]; at 17.2 µM (top of the series)
  activity change, negative = inhibition: -0.872% (inactive)
[8]; at 38 µM (top of the series)
  activity change, negative = inhibition: 2.63% (inactive)
[9]; at 17.2 µM (top of the series)
  activity, negative = inhibition: 9.79% (inactive)
[9]; at 38 µM (top of the series)
  activity, negative = inhibition: -27.3% (inactive)
[10]
  Potency: inactive
[11]
  outcome: inactive
[12]
  Potency: inactive
[13]
  Potency: inactive
[14]
  outcome: inactive
[15]
  outcome: inactive
[16]
  outcome: inactive
[1]
  Potency: inactive
[3]
  Potency: inactive
[2]
  Potency: inactive
[4]
  outcome: inactive

## CCCCCCCCCCCCCCC/C=C/[C@@H](O)[C@H](NC(=O)CCCCCCCCCCCCC)OC (tested in a mixture with another compound)
[1]
  Potency: inactive
[3]
  Potency: inactive
[2]
  Potency: inactive
[4]
  outcome: inactive

## NCC1OC(O[C@@H]2[C@H](O)[C@@H](OC3C(O)C(N)CC(N)C3OC3OC(CO)C(O)C(O)C3N)O[C@@H]2CO)C(N)C(O)C1O (stereo partly specified)
[1]
  Potency: inactive
[3]
  Potency: inactive
[2]
  Potency: inactive
[4]
  outcome: inactive
[17]
  outcome: inactive

## CN=C(N)NCCCC(N)C(=O)O (stereo unspecified)
[1]
  Potency: inactive
[3]
  Potency: inactive
[2]
  Potency: inactive
[4]
  outcome: inactive
[17]
  outcome: inactive
[5]; parasite line A
  activity, negative = inhibition: 12.3% (inactive)
[5]; parasite line B
  activity, negative = inhibition: 12.2% (inactive)

## Cc1ccccc1N1CCN(S(=O)(=O)C[C@]23CCC(CC2NC(=O)[C@@H](N)CCS(C)(=O)=O)C3(C)C)CC1 (stereo partly specified)
[2]
  Potency: 12.6 µM (active)
[17]
  outcome: inactive

## NC(=NCCC[C@H](N)C(=O)O)NO
[6]; [19]
  activity change, negative = inhibition: -0.154% [at 38 µM] (inactive)
[7]
  Potency: inactive
[8]; [19]
  activity change, negative = inhibition: 10.4% [at 38 µM] (inactive)
[9]; [19]
  activity, negative = inhibition: -18.2% [at 38 µM] (inactive)
[10]
  Potency: inactive
[11]
  outcome: inactive
[12]
  Potency: inactive
[13]
  Potency: inactive
[14]
  outcome: inactive
[15]
  outcome: inactive
[16]
  outcome: inactive
[1]
  Potency: inactive
[3]
  Potency: inactive
[2]
  Potency: inactive
[4]
  outcome: inactive

## Nc1ncnc2c1ncn2[C@@H]1O[C@H](C(=O)NC2CC2)[C@H](O)[C@H]1O
[1]
  Potency: inactive
[3]
  Potency: inactive
[4]
  outcome: inactive

## Cc1cn([C@H]2C[C@@H](N=[N+]=[N-])[C@@H](CO)O2)c(=O)[nH]c1=O
[1]
  Potency: inactive
[3]
  Potency: inactive
[2]
  Potency: inactive

## OC[C@H]1O[C@@H](n2cnc3c(NCCc4ccccc4)ncnc32)[C@H](O)[C@H]1O
[11]
  outcome: inactive
[12]
  Potency: inactive
[13]
  Potency: inactive
[14]
  outcome: inactive
[15]
  outcome: inactive
[16]
  outcome: inactive
[1]
  Potency: inactive
[3]
  Potency: inactive
[4]
  outcome: inactive

## NC(=S)c1ccc[n+]([C@@H]2O[C@@H](COP(=O)([O-])OP(=O)(O)OC[C@H]3O[C@@H](n4cnc5c(N)ncnc54)[C@H](OP(=O)(O)O)[C@H]3O)C(O)C2O)c1 (stereo partly specified)
[1]
  Potency: inactive
[3]
  Potency: inactive
[2]
  Potency: inactive
[4]
  outcome: inactive

## CC(C)C1NC(=O)[C@H](CCCCN)NC(=O)[C@@H](Cc2c[nH]c3ccccc23)NC(=O)[C@H](Cc2ccc(O)cc2)NC(=O)[C@H](C)N(C)C(=O)[C@H](Cc2ccccc2)NC1=O (stereo partly specified)
[1]
  Potency: inactive
[3]
  Potency: inactive

## Nc1nc(Nc2ccccc2)nc2c1ncn2[C@@H]1O[C@H](CO)[C@H](O)[C@H]1O
[4]
  outcome: inactive

## C[C@@H](Oc1cc(C(=O)Nc2ccc(C(=O)N3CCN(C)CC3)cc2)nnc1N)c1c(Cl)ccc(F)c1Cl
[18]
  Z-AUC: -0.576 (inactive)
[18]; measured here: PEO1 parental Z-AUC
  Z-AUC: -1.08
[18]; measured here: PEO4 Z-AUC
  Z-AUC: -1.2

## C[C@]12CCC(=O)C=C1CC[C@@H]1C2[C@@H](O)C[C@@]2(C)[C@H]1CC[C@]2(O)C(=O)CO (stereo partly specified)
[3]
  Potency: inactive
[2]
  Potency: inactive
[4]
  outcome: inactive
[17]
  outcome: inactive
